Only some compounds are listed: those with a hit (about 2.9% of all), similar ones and a draw of the others.
p53 reactivator = restores transcriptional activity of mutant p53; H1299 p53-A138V BP100-luciferase reporter, luminescence, 24 h; Potency, µM (doses to about 92.2 µM), inactives show at the top dose activity change, positive = activation, usual class: activators; 0.063% of 320,000 active; further: potency means the concentration at half of the fitted maximal effect; % of control where 0% means no effect; nearly all actives have a fitted effect of over 45% in size
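H1299 (p53-null), stable ts p53-A138V + BP100-Luc; 1000 cells/well, Opti-MEM/10% FBS; cpd 4 pt, 1:5; 24 h, 37 deg C, 5% CO2; detection reagent 10 min RT; luminescence.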
HEK293 tox = cytotoxic in the GLP-1 receptor inverse agonist counter-screen; HEK293 cAMP-luciferase reporter cells, luminescence, 24 h; Potency, µM (series often up to 38.3 µM), for the others: at the top dose activity change, negative = inhibition, most hits filed as inhibitors; 0.13% of 410,000 active;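 further: loss of luciferase light is scored as toxicity; potency means the concentration at half of the fitted maximal effect; on the % scale 0 is the no-effect control and ±100 the full control effect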
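Cells in DMEM/10% Nu serum/1% pen-strep, 1536-well format. Pre-incubated 12 h, dosed with 23 nL compound, incubated a further 24 h. Luciferase detection, 12 min at room temp, luminescence.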
GLP1R inv ag = inverse agonists of human GLP-1 receptor. HEK293 GLP-1R CRE-luciferase, luminescence, 24 h; GLP-1R form is constitutively active. Potency, µM (series often up to 38.3 µM), inactives show at the top dose activity change, negative = inhibition, actives largely listed as inhibitors. 1.6% of 410,000 active. AID 624417; further: potency means the concentration at half of the fitted maximal effect; on the % scale 0 is the no-effect control and ±100 the full control effect; nearly all actives have a fitted effect of over 55% in size
Target sequence (P43220 whole entry, looked up): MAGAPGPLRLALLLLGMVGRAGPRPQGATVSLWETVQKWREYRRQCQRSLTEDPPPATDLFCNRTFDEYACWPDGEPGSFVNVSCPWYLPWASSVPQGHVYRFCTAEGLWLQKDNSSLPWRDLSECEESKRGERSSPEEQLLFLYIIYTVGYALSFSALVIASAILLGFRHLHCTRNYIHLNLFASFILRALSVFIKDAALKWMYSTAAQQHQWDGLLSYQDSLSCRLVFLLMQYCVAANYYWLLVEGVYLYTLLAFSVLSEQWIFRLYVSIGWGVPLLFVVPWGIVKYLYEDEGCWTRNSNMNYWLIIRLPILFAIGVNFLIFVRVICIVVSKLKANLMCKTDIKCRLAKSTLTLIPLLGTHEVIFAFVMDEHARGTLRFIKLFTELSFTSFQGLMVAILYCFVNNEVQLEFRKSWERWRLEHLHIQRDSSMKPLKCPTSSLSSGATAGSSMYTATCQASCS
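qHTS in 1536-well format: reporter HEK293 cells expressing constitutive GLP-1R activity in DMEM + 10% Nu serum, 24 hr with compounds at 37 deg C, luminescence read after 12 min with detection reagent.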
ClpP mod = qHTS Assay for Activators of ClpP. Potency, µM (titrated, usually from 57.5 µM), inactives show at the highest dose activity change, negative = active. purified B. subtilis ClpP, FRET peptide cleavage, 20 min. ATP-dependent Clp protease proteolytic subunit (Bacillus subtilis (strain 168)), P80244. 1.9% of 340,000 active; active means well fitted falling curve with a large enough effect; inconclusive means small, poorly fitted or top-dose-only effect; inactive means no such curve, though single readings can be large or run the other way; further: potency means the concentration at half of the fitted maximal effect; the source files actives as falling curves though it sought activators and does not explain the sign; nearly all actives have a fitted effect of over 65% in size
Target sequence (P80244 whole entry, looked up): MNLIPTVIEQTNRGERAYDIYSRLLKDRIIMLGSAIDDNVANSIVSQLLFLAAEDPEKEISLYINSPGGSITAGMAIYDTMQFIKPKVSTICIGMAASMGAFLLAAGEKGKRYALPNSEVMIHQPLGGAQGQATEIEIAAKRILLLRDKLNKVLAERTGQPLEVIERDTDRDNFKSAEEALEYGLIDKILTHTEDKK
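Buffer: 100 mM Tris/HCl pH8, 100 mM KCl, 0.05% low protease BSA, 2.5% glycerol, 0.01% Tween-20. ClpP 10 microg/mL final; 20 min RT; delta FRET normalized to ADEP and DMSO controls.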
GLP1R ag = agonists of human GLP-1 receptor; HEK293 GLP-1R CRE-luciferase, luminescence, 4-6 h; cells express a hypersensitive GLP-1R form; Potency, µM (highest dose often 45.6 µM), for inactives: at the highest dose activation, usual class: activators; AID 624172; P43220; 0.007% of 380,000 active; further: potency means the concentration at half of the fitted maximal effect; % of control where 0% means no effect
LDHA block = LDHA (human) enzyme inhibition; AID 1347041; activity change, % (values are at about 110 or 230 µM); 0.15% of 480,000 active; purified LDHA, NADH/diaphorase-resazurin fluorescence; stronger effect = lower value; in the data active means activity change below about -30%; inconclusive means mostly about -25% to -30%;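 further: plate controls were DMSO wells for no effect and wells without enzyme for full effect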
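LDH5 2 nM; NADH 0.06 mM, pyruvate 0.2 mM; 200 mM Tris pH 7.4, EDTA, Tween-20; 5 min RT. Detection: diaphorase 0.133 mg/mL + resazurin 37 µM, fluorescence ex540/em590 at 0 and 20 min; normalized to enzyme-free and DMSO wells.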
Starred values were filed as active, the others as inactive; ? = inconclusive; . = no result shown; ! = repeats disagree. Unless noted, the call rests on the fitted dose curve; in most records, active means well fitted curve in the direction sought with a large enough effect; inconclusive means small, poorly fitted or top-dose-only effect, or another doubt; inactive means no such curve, though single readings can be large; an effect the other way counts as inactive or inconclusive.

SMILES | p53 reactivator | HEK293 tox | GLP1R inv ag | ClpP mod | GLP1R ag | LDHA block
CC(C)CC(=O)Nc1ccc(N2CCN(S(C)(=O)=O)CC2)cc1 | 0% | 3% | 16% | 2% | -9% | -6
COc1ccc(C(=O)NC(=S)Nc2ccc(CN3CCOCC3)cc2)cc1Cl | -2% | ? | ? | -1% | 9% | -9
CC(C)N(C(C)C)S(=O)(=O)c1ccc(N2CCc3ccccc3C2)nc1 | -9% | 0% | 7.9µM* | . | 18% | -8
CN(C)CCCNC(=O)c1ccc(Cl)c(S(=O)(=O)N2CCCCCC2)c1 | -7% | 3% | 10µM* | 2% | 0% | -4
CCCN(CC(=O)Nc1ccccc1C)C(=O)c1cn2ccccc2n1 | -3% | -4% | 2% | 32µM* | 1% | -2
Cc1cc(C)cc(Nc2ncnc3sc4c(c23)CCCC4)c1 | . | 14% | -10% | -9% | 0% | -4
COCc1cc(C)n(CC(=O)NC(C)c2ccccc2)c(=O)c1C#N (centres undefined) | -4% | 5% | -2% | 16µM* | 1% | -2
COc1ccccc1-c1nc(SCc2cc(=O)n3c4c(sc3n2)CCCC4)n[nH]1 | . | . | . | . | . | -33*
CN(C)c1ccc(NS(=O)(=O)c2cc(Cl)ccc2Cl)cc1 | ? | ? | ? | -1% | 0% | 11
Cc1ccc(OCc2nc(-c3ccccn3)n[nH]2)cc1 | ? | 2.5µM* | ? | 1% | -2% | 4
O=C(CCCN1C(=O)C(c2ccccc2)Oc2cccnc21)Nc1ccc(Br)cc1F (centres undefined) | . | 2% | -10% | -10% | -1% | -1
COCCNc1nc(CSc2ccccc2)nc2sc(C)c(C)c12 | -31% | 31% | ? | 28µM* | ? | -5
O=C(NCCCCc1ccccc1)c1ccc(C(=O)NCCCCc2ccccc2)cc1 | . | . | . | . | . | -1
OCCN=c1cc(-c2ccccc2)oc2ccc(Cl)cc12 | 23% | 9% | ? | -1% | 0% | -5
CN[C@H]1C[C@H]2c3[nH]c4ccc(-c5ccc(OC)cc5)cc4c3CCN2C(=O)[C@H]1[C@H](C)O | . | ? | 5.6µM* | 4% | -5% | 4
CCC1C(=O)N=C(SCC(=O)Nc2ccc(S(N)(=O)=O)cc2)NC1=O (centres undefined) | 3% | 26% | 7% | . | 5% | -10
COc1ccc(Nc2nc3ccc(C)cn3c(=O)c2/C=N/O)cc1 | -1% | 2% | 15% | . | 19% | -4
CC1Cc2ccccc2N1CC(=O)c1c(N)n(Cc2ccccc2)c(=O)n(C)c1=O (centres undefined) | 3% | 2% | ? | -1% | -4% | 1
COc1ccc(-c2nn(-c3ccccc3)cc2C(=O)O)cc1OC | -1% | 4% | 4% | 25µM* | 0% | -7
COc1ccc2c(c1)Oc1nc(-c3ccc(C)cc3)nc(SCC(=O)Nc3cccc(C(=O)O)c3)c1C2 | . | . | . | . | . | -2
O=C(c1ccc2c(c1)OCO2)C1CCCN(Cc2cccn2-c2cccnc2)C1 (centres undefined) | -3% | -6% | ? | 35µM* | 9% | -6
CCOC(=O)C1=CN(Cc2cccc(F)c2)S(=O)(=O)NC1c1ccc(Br)cc1F (centres undefined) | -23% | 1% | 10µM* | -3% | 1% | 0
COCCNC(=S)N/N=C(\C)c1ccc(Cl)s1 | 3% | 2.8µM* | 2.2µM* | . | 11% | -3
Cc1ccc(S(=O)(=O)NCc2ccc(C(=O)N3CCN(c4ccccn4)CC3)cc2)cc1 | -19% | -24% | 13µM* | ? | -6% | -5
Cc1cccc(N2CCN(C(=O)c3ccc4nc(-c5ccco5)c(-c5ccco5)nc4c3)CC2C)c1 (centres undefined) | 6% | 28% | ? | -1% | -17% | 5
SMILES | p53 reactivator | HEK293 tox | GLP1R inv ag | ClpP mod | GLP1R ag | LDHA block
CCCOc1ccc(-c2nc(C#N)c(N3CCC(C(N)=O)CC3)o2)cc1 | -13% | -7% | 0% | 14µM* | 2% | -8
O=C(NC1CCCCCC1)c1c(O)c2ccccc2[nH]c1=O | 11% | 13% | 8% | -7% | -14% | -2
Cc1ccc(-n2ncc(C(=O)Nc3cc(Cl)ccc3Cl)c2C2CCNCC2)cc1 | 9% | 0% | 7.1µM* | . | 0% | -4
COc1ccc(-n2nc(C(=O)Nc3cccc(C)n3)c3c4ccccc4n(C)c3c2=O)cc1Cl | . | 5% | 6% | -21% | -1% | -4
CC1CCCC(NC(=O)CN(C)CC(=O)Nc2cccc(F)c2)C1C (centres undefined) | -2% | -14% | ? | 3% | -5% | 2
O=C(CN1CCCc2ccccc21)NCc1ccc2c(c1)OCO2 | -7% | 9% | 0% | -4% | 12% | 9
COc1ccc(/C=N/Nc2nccnc2Cl)cc1 | 13% | ? | 11µM* | -2% | -6% | -5
CC(=O)N1CCN(CC(=O)Nc2ccc(C)c(S(=O)(=O)N(C)C)c2)CC1 | -2% | 2% | 4% | 2% | 0% | -11
O=C(COc1ccc(S(=O)(=O)N2CCOCC2)cc1)Nc1ccccc1F | 10% | -1% | 35% | . | 0% | -5
O=C(c1ccc(-n2cncn2)c([N+](=O)[O-])c1)N1CCN(S(=O)(=O)c2c(F)cccc2F)CC1 | 5% | 8% | 13% | 2% | 0% | 1
COc1cc2c(cc1OC)CN(C(=O)CSC1=NCCS1)CC2 | . | -9% | 1% | -5% | 2% | -5
CCN(CC)CCCNC(=O)c1cn(C)c(=O)c2c1c1ccccc1n2C | -4% | -18% | 2% | 4% | -4% | -2
O=c1oc(-c2ccc(F)cc2)nn1CC(O)COc1ccc2ccccc2c1 (centres undefined) | . | . | . | . | . | -30*
O=[N+]([O-])c1cc(C=NN2CCCCCC2)ccc1Cl | . | 6% | ? | 28µM* | 3% | -9
Cc1ccc(NC(=O)CSCC(=O)Nc2nnc(C)s2)cc1 | -2% | 3% | 1% | 28µM* | 1% | -2
CCOc1ccc(NC(=O)CN(C)C(=O)CCCc2nc3ccccc3c(=O)[nH]2)cc1OCC | -3% | 11% | -1% | 16µM* | 0% | -7
CCOCc1cc(CN2CCN(c3ccccc3OC)CC2)c(O)c2ncccc12 | . | -24% | 5µM* | 0% | . | 10
